The values below come from PubChem BioAssay (NCATS).

Assay [1] is described as follows: qHTS profiling for inhibitors of Plasmodium falciparum proliferation (AID 504749).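 On activity, negative = inhibition: 0% = DMSO vehicle and full inhibition = artemisinin control.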 On all read-outs here: nearly all actives have a fitted effect of over 60% in size. The note with it: P. falciparum in erythrocytes, SYBR Green DNA, 72 h; for activity, negative = inhibition: at 28.7 µM (top of the series). The gist of the method: (§1)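 P. falciparum-infected erythrocytes (0.3% parasitemia, 2.5% hematocrit) incubated with compound 72 h at 37 C, 5% CO2. Parasite DNA detected by SYBR Green after lysis, overnight at room temperature; normalised to 0.29 uM artemisinin and DMSO.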

The next assay relates to 3D7. Described as above. The conditions noted are these: P. falciparum in erythrocytes, SYBR Green DNA, 72 h; series mostly up to 28.7 µM. Summed up:
as §1

The next assay has as its system 7G8. The assay is described as above. The note with it: P. falciparum in erythrocytes, SYBR Green DNA, 72 h; series mostly up to 28.7 µM. The gist of the method:
as §1

Another assay has as its system AA1029. Described as above. The note with it: P. falciparum in erythrocytes, SYBR Green DNA, 72 h; series mostly up to 28.7 µM. The gist of the method: as §1
A further assay concerns AS120. The assay is described as above. The note with it: P. falciparum in erythrocytes, SYBR Green DNA, 72 h; series mostly up to 28.7 µM. Summed up: as §1
The next assay deals with ATS189. The description is as above. The conditions noted are these: P. falciparum in erythrocytes, SYBR Green DNA, 72 h; series mostly up to 28.7 µM. The gist of the method:
as §1

A further assay concerns ATS95. The assay is described as above. The note with it: P. falciparum in erythrocytes, SYBR Green DNA, 72 h; series mostly up to 28.7 µM. Summed up: as §1
Another assay relates to C2A. The assay is described as above. The conditions noted are these: P. falciparum in erythrocytes, SYBR Green DNA, 72 h; series mostly up to 28.7 µM. The gist of the method:
as §1

The test system of a further assay is CP185. Described as above. The conditions noted are these: P. falciparum in erythrocytes, SYBR Green DNA, 72 h; series mostly up to 28.7 µM. The gist of the method: as §1
A further assay has as its system CP191. Described as above. The conditions noted are these: P. falciparum in erythrocytes, SYBR Green DNA, 72 h; series mostly up to 28.7 µM. Summed up:
as §1

A further assay deals with CP192. Described as above. The conditions noted are these: P. falciparum in erythrocytes, SYBR Green DNA, 72 h; series mostly up to 28.7 µM. The gist of the method:
as §1

Records with an inconclusive call do not appear. Values without a mark were called inactive. The source made the active and inactive calls. The call rests on the fitted dose curve; in most records, active means well fitted inhibition curve with a large enough effect; inconclusive means small, poorly fitted or top-dose-only effect; inactive means flat fitted curve, though single readings scatter.
Potency means the concentration at half of the fitted maximal effect.

Regarding `CC(C)CCC[C@@H](C)[C@H]1CC[C@H]2[C@@H]3CC=C4C[C@@H](O)CC[C@]4(C)[C@H]3CC[C@]12C`, the activity, negative = inhibition was 4.96% in assay [1] (parasite line A) and -1.65% in assay [1] (parasite line B). In addition, the Potency result in the assay with 3D7, in the assay with 7G8, in the assay with AA1029, with AS120, in the assay on ATS189 and in the assay on ATS95 was “inactive” in each case. Also, the Potency result in the assay with C2A, with CP185, in the assay with CP191 and in the assay on CP192 was “inactive” in each case.
On to `Cc1cc(=O)c(C(=O)N[C@@H](C(=O)N[C@@H]2C(=O)N3C(C(=O)O)=C(CSc4nnnn4C)CS[C@H]23)c2ccc(O)cc2)c[nH]1`, for which the activity, negative = inhibition was 5.19% in assay [1] (parasite line A) and 9.95% in [1] (parasite line B). Besides, the Potency result with 3D7, in the assay with 7G8, with AA1029, in the assay on AS120, in the assay with ATS189 and with ATS95 was “inactive” in each case. In addition, the Potency entry with C2A, with CP185, with CP191 and with CP192 was “inactive” each time.
Turning to `O=C(OC1C[C@@H]2CC3C[C@H](C1)N2CC3=O)c1c[nH]c2ccccc12` (stereo partly specified), the activity, negative = inhibition was -11.9% in [1] (parasite line A) and -12.9% in assay [1] (parasite line B). Further, the Potency entry with 3D7, with AA1029, with AS120, in the assay with ATS189, with ATS95 and in the assay on C2A was “inactive” in each case. Besides, the Potency result in the assay on CP185, in the assay on CP191 and in the assay on CP192 was “inactive” each time. The Potency in the assay on 7G8 was 11.2 µM (active).
As to `FC(F)(F)COCC(F)(F)F`, the values for the activity, negative = inhibition in assay [1] (parasite line A) and in [1] (parasite line B) were 12.5% and -2.69%, respectively. For the same compound, the Potency result in the assay with 3D7, in the assay on 7G8, with AA1029, in the assay on AS120, in the assay on ATS189 and with ATS95 was “inactive” in each case. The Potency result with C2A, in the assay with CP185, in the assay with CP191 and in the assay with CP192 was “inactive” each time.
Consider `CC1C(=O)CC2C3(C)CCC2(C(C)C(=O)O)C(=O)C13` (stereo unspecified), for which the results for the activity, negative = inhibition in [1] (parasite line A) and in [1] (parasite line B) were 5.64% and 13.7%, respectively. The Potency entry with 3D7, with 7G8, with AA1029, in the assay on AS120, in the assay on ATS189 and in the assay with ATS95 was “inactive” in each case. The Potency result in the assay with C2A, in the assay on CP185, in the assay with CP191 and with CP192 was “inactive” throughout.
For `CCCCCCOC(=O)c1cccnc1`, the activity, negative = inhibition in [1] (parasite line A) is 6.05%; in assay [1] (parasite line B) it was -29.8%. Moreover, the Potency entry with 3D7, in the assay with 7G8, in the assay with AA1029, in the assay on AS120, with ATS189 and in the assay with ATS95 was “inactive” in each case. The Potency entry with C2A, in the assay on CP185, with CP191 and with CP192 was “inactive” throughout.
With `COc1ccc2c(c1)OC(C)(C)C(c1ccccc1)C2c1ccc(OCCN2CCCC2)cc1` (stereo unspecified), the Potency in [1] (parasite line A) was 2.24 µM (active); in assay [1] (parasite line B), 3.98 µM (active); in the assay on 3D7, 3.16 µM (active); in the assay with 7G8, 2.82 µM (active); with AA1029, 3.55 µM (active); in the assay on AS120, 3.16 µM (active). The Potency in the assay with ATS189 is 3.55 µM (active); with ATS95, 5.01 µM (active); in the assay with C2A it was 4.47 µM (active); in the assay with CP185, 3.98 µM (active); in the assay with CP191, 2.51 µM (active); in the assay with CP192, 10.7 µM (active).
With `OCCCNc1ccccc1`, the activity, negative = inhibition in assay [1] (parasite line A) is 8.17%; in assay [1] (parasite line B), 6.74%. Moreover, the Potency result in the assay with 3D7, in the assay on 7G8, with AA1029, in the assay on AS120, in the assay with ATS189 and in the assay on ATS95 was “inactive” in each case. Besides, the Potency result in the assay with C2A, with CP185, with CP191 and in the assay on CP192 was “inactive” in each case.
Regarding `CNC(=O)OCc1cccc(COC(=O)NC)n1`, the activity, negative = inhibition is 3.63% in assay [1] (parasite line A) and 1.01% in [1] (parasite line B). Further, the Potency entry in the assay with 3D7, in the assay on 7G8, in the assay with AA1029, with AS120, in the assay on ATS189 and in the assay with ATS95 was “inactive” each time. The Potency entry in the assay with C2A, in the assay with CP185, in the assay with CP191 and in the assay with CP192 was “inactive” each time.
`FC(F)(F)C(F)(F)C(F)(F)C(F)(F)C(F)(F)F`: the values for the activity, negative = inhibition in [1] (parasite line A) and in assay [1] (parasite line B) were 11% and 17.9%, respectively. Further, the Potency entry in the assay with 3D7, with 7G8, with AA1029, with AS120, in the assay on ATS189 and in the assay with ATS95 was “inactive” each time. Further, the Potency result in the assay with C2A, with CP185, with CP191 and in the assay on CP192 was “inactive” each time.
Regarding `CCC(O)c1ccccc1` (stereo unspecified), the activity, negative = inhibition in [1] (parasite line A) was 5.27%; in assay [1] (parasite line B), 8.76%. Also, the Potency result in the assay with 3D7, with 7G8, in the assay with AA1029, in the assay on AS120, in the assay with ATS189 and in the assay with ATS95 was “inactive” throughout. The Potency result in the assay on C2A, in the assay with CP185, with CP191 and in the assay with CP192 was “inactive” throughout.
For `C=CC(C)(O)CC/C=C(\C)CCC=C(C)C` (stereo unspecified), the activity, negative = inhibition in assay [1] (parasite line A) is 2.76%; in [1] (parasite line B), -4.38%. The Potency result with 3D7, in the assay on 7G8, in the assay on AA1029, in the assay on AS120, in the assay with ATS189 and in the assay on ATS95 was “inactive” in each case. Besides, the Potency result in the assay on C2A, with CP185, in the assay on CP191 and in the assay with CP192 was “inactive” in each case.
Take `O=P(O)(O)O`: the activity, negative = inhibition is 1.79% in assay [1] (parasite line A) and 16.4% in [1] (parasite line B). Further, the Potency entry in the assay on 3D7, with 7G8, with AA1029, with AS120, in the assay with ATS189 and in the assay with ATS95 was “inactive” each time. Further, the Potency entry in the assay on C2A, with CP185, in the assay with CP191 and in the assay on CP192 was “inactive” throughout.
Turning to `CC(=O)Oc1cccc(C(=O)O)c1OC(C)=O`, the activity, negative = inhibition is 7.04% in assay [1] (parasite line A) and 3.67% in assay [1] (parasite line B). The Potency entry in the assay on 3D7, with 7G8, in the assay with AA1029, in the assay on AS120, in the assay with ATS189 and in the assay with ATS95 was “inactive” throughout. Also, the Potency result in the assay on C2A, in the assay with CP185, with CP191 and with CP192 was “inactive” each time.
For `CC1(O)CCC(C(C)(C)O)CC1` (stereo unspecified), the activity, negative = inhibition was -2.29% in assay [1] (parasite line A) and 4.1% in assay [1] (parasite line B). Also, the Potency entry with 3D7, with 7G8, in the assay on AA1029, with AS120, with ATS189 and in the assay with ATS95 was “inactive” in each case. Moreover, the Potency result in the assay with C2A, in the assay with CP185, in the assay on CP191 and in the assay on CP192 was “inactive” each time.
As for `CC(C)c1nc(N(C)S(C)(=O)=O)nc(-c2ccc(F)cc2)c1/C=C/C(O)CC(O)CC(=O)O` (stereo unspecified), the activity, negative = inhibition is 3.93% in [1] (parasite line A) and -1.83% in [1] (parasite line B). The Potency result in the assay with 3D7, in the assay with 7G8, with AA1029, with AS120, in the assay with ATS189 and in the assay with ATS95 was “inactive” throughout. The Potency entry in the assay with C2A, in the assay with CP185, in the assay on CP191 and in the assay with CP192 was “inactive” in each case.
As to `CCCCCCCCCCCCOCCCN`, the activity, negative = inhibition is -4.13% in assay [1] (parasite line A) and 8.54% in [1] (parasite line B). The Potency entry with 3D7, with 7G8, in the assay on AA1029, in the assay on AS120, in the assay on ATS189 and in the assay with ATS95 was “inactive” throughout. Further, the Potency result in the assay with C2A, in the assay on CP185, in the assay with CP191 and in the assay on CP192 was “inactive” each time.
`CCCCC(CC)COS(=O)(=O)O` (stereo unspecified): the activity, negative = inhibition in assay [1] (parasite line A) was 12.8%; in [1] (parasite line B), 12.3%. In addition, the Potency entry with 3D7, in the assay with 7G8, in the assay with AA1029, with AS120, in the assay with ATS189 and in the assay on ATS95 was “inactive” throughout. Also, the Potency entry with C2A, with CP185, with CP191 and with CP192 was “inactive” throughout.
